# Measured values as given in PubChem BioAssay (EPA / NIEHS).
# The source made the active and inactive calls. The calls were made as follows: active = hit-call score of the fitted dose curve at least 0.9, where 1 is the maximum; inactive = score below 0.9. Peptide text beside a SMILES is read from it.
# Test: ATG_PXRE_CIS: Attagene CIS-FACTORIAL HepG2 Assay for human Pregnane X Receptor Element (PXRE) (AID 2282957)
# Conditions: HepG2 Attagene CIS-FACTORIAL PXRE reporter, mRNA; actives raise or lower the signal
# Procedure: ATG_CIS is a cell-based, multiplexed-readout assay that uses HepG2, a human liver cell line, with measurements taken at 24 hours after chemical dosing in a 24-well plate.ATG_PXRE_CIS is one of 52 assay component(s) measured or calculated from the ATG_CIS assay. It is designed to make measurements of mRNA induction, a form of inducible reporter, as detected with fluorescence intensity signals by Reverse transcription polymerase chain reaction (RT-PCR) and Capillary electrophoresis technology.Data from the assay component ATG_PXRE_CIS was analyzed into 1 assay endpoint. This assay endpoint, ATG_PXRE_CIS, was analyzed with bidirectional fitting relative to DMSO as the negative control and baseline of activity. Using a type of inducible reporter, measures of mRNA for gain or loss-of-signal activity can be used to understand the reporter gene at the transcription factor-level as they relate to the gene NR1I2. Furthermore, this assay endpoint can be referred to as a primary readout, because this assay has produced multiple assay endpoints where this one serves a reporter gene function. To generalize the intended target to other relatable targets, this assay endpoint is annotated to the nuclear receptor intended target family, where the subfamily is non-steroidal.
# Human liver HepG2 cells are transiently transfected with multiple reporter transcription units (MRTUs) in 6-well plates using FuGene 6 reagent (Roche; 3 ml FuGene/1 mg DNA). The MRTU constructs are regulated by a cis-regulating element (promoter). […] A major difference between the CIS and TRANS system is that in CIS activities of endogenous TFs are measured, whereas the TRANS assay evaluates changes in activities of exogenous, chimeric NR-Gal4 proteins. […] At the end of 24 hour incubation, total RNA was isolated using TriZol reagent (Invitrogen). The isolated RNA is then reverse-transcribed using oligo(dT) primer and Mo-MLV reverse transcriptase (Invitrogen) with DNAse I (Ambion) treatment for 30 min. The one-tenth of the produced cDNA was amplified by PCR using Taq DNA polymerase (Invitrogen) and two reporter sequence-specific primers. The PCR products were fluorescently labeled by primer extension with 6-arboxyfluorescein (6-FAM) 5'-labeled reporter sequence-specific primer (2 min at 95 C, 20 s at 68 C and 10 min at 72 C) and these products were digested with 5U of HpaI (New England Biolabs) for 2h at 37 C. The fragments were purified using Qiaquick PCR columns (Qiagen), analyzed on an ABI 3130xL genetic analyzer (Applied Biosystems) with peak positions identified by using a set of X-rhodamine (ROX)-labeled MapMarker1000 molecular weight standards (BioVentures). The raw capillary electrophoresis data was processed using Attagraph software (Attagene).
Structure (SMILES),AC50,outcome
Cc1c(C(=O)c2c[nH]n(C)c2=O)ccc(S(C)(=O)=O)c1C1=NOCC1,14.4 µM (active),–
[Cl][Eu]([Cl])[Cl],–,inactive
C=CCCCCCCCCO,51.6 µM (active),–
CCC[Si](OC)(OC)OC,129 µM (active),–
CCCCCCCCCCCC(=O)N(C)CC(=O)O,–,inactive
CC(C)C(=O)OCCOc1ccccc1,4.56 µM (active),–
C=C[C@@]1(C)CC(=O)[C@]2(O)[C@@]3(C)[C@@H](O)CCC(C)(C)[C@@H]3[C@H](O)[C@H](OC(C)=O)[C@@]2(C)O1,0.433 µM (active),–
C=CC(=O)NC(C)(C)C,26.9 µM (active),–
Cn1cccc1,–,inactive
CCCCCCOC(=O)CCCCC(=O)OCCCCCC,19.8 µM (active),–
CCCCCCCC(=O)OCC(COC(=O)CCCCCCC)OC(=O)CCCCCCC,–,inactive
CCCC/C=C/C=C\C=O,2.79 µM (active),–
C=CC(=O)OCCCCCCCCCC,26.4 µM (active),–
C[N+](C)(C)CCCNS(=O)(=O)C(F)(F)C(F)(F)C(F)(F)C(F)(F)C(F)(F)C(F)(F)C(F)(F)C(F)(F)F,41.7 µM (active),–
CC(=O)c1ccc(S(=O)(=O)NC(=O)NC2CCCCC2)cc1,100 µM (active),–
CCCC(C)C(=O)OCC (stereo not given),–,inactive
Nc1ncnc2nc[nH]c12,–,inactive
COC(=O)[C@H](Cc1ccccc1)NC(=O)[C@@H](N)CC(=O)O (H-Asp-Phe-OMe),–,inactive
CC1=CC(C)C(C=O)CC1 (stereo not given),27.7 µM (active),–
CC(=O)OCCc1ccccc1,–,inactive

Structure (SMILES),AC50,outcome
O=C(OCCc1ccccc1)c1ccccc1,–,inactive
CC(=O)CCC=C(C)C,–,inactive
C=CC(=O)O[C@H]1C[C@@H]2CC[C@@]1(C)C2(C)C,1.52 µM (active),–
CC(C)CCOCc1ccccc1,–,inactive
Nc1ccc(Cl)c(N)c1,–,inactive
COC(=O)C=Cc1ccccc1,–,inactive
CC(C)c1cc(C(C)C)cc(C(C)C)c1,52.1 µM (active),–
C/C=C/C=C/CCCCCCCO,25.5 µM (active),–
CCc1occc(=O)c1O,28.4 µM (active),–
N#CC1(N)CCCCC1,–,inactive
CC(CC(C)C)=NO,–,inactive
CC(C)CCCCCOC(=O)CS,11.8 µM (active),–
CN1CCN(C)CC1,–,inactive
CCN(CC)c1cccc(C)c1,27.7 µM (active),–
O=C(O)c1ccc2c(c1)C(=O)OC2=O,–,inactive
C=C(C)C(=O)OCCOC(=O)C(=C)C,–,inactive
CCOC(=O)[C@H](O)[C@@H](O)C(=O)OCC,52.4 µM (active),–
C=Cc1ccc(OC(C)=O)cc1,–,inactive
CCOC(=O)c1ccc(C)cc1,56.8 µM (active),–
Oc1ccc(/C=C/c2cc(O)cc(O)c2)cc1,–,inactive
